Experimental data: ChEMBL document CHEMBL1961873, “Compounds: GSK PKIS; Assays: Nanosyn kinase panel” (2012)

Key:
[1] = biological target: Sphingosine kinase 1 (Homo sapiens) (UniProt Q9NYA1); details: at 1 µM;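 further: mean SPHK1 inhibition value reported from the GSK PKIS kinase panel screen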
[2] = biological target: T1, Sphingosine kinase 2 (Homo sapiens) (UniProt Q9NRA0); details: at 0.1 µM
T1 sequence (whole entry): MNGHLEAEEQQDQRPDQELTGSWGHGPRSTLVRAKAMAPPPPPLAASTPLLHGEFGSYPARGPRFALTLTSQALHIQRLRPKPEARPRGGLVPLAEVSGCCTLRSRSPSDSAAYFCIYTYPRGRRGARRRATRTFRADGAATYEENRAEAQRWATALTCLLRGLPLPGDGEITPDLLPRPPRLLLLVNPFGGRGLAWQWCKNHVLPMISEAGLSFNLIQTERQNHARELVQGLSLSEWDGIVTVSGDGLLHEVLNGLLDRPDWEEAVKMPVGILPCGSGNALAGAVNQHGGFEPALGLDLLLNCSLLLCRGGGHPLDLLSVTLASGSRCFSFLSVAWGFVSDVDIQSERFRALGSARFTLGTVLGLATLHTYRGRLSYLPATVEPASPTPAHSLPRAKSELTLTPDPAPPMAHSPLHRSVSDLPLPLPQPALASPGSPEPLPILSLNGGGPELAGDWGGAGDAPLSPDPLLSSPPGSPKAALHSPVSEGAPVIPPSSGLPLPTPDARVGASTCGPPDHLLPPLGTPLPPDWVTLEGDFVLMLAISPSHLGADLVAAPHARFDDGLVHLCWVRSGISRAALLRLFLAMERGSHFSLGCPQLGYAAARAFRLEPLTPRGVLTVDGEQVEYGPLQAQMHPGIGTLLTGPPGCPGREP

[3] = biological target: T1, Sphingosine kinase 2 (Homo sapiens); details: at 1 µM
[4] = biological target: Casein kinase II subunit alpha (Homo sapiens) (UniProt P68400); details: at 0.1 µM
Sequence of Casein kinase II subunit alpha (Homo sapiens) (P68400 whole entry, looked up): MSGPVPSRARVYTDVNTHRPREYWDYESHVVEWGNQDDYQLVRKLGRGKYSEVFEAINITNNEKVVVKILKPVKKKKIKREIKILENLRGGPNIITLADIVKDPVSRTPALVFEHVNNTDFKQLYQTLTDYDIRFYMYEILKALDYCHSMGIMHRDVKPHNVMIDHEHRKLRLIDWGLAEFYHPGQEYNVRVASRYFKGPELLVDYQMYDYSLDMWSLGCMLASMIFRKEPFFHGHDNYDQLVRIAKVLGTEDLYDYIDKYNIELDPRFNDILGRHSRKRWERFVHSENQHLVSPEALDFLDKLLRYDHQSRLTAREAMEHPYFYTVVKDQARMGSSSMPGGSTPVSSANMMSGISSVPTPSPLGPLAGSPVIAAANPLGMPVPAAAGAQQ

[5] = biological target: Casein kinase II subunit alpha (Homo sapiens) (UniProt P68400); details: at 1 µM
[6] = biological target: T2, Inhibitor of nuclear factor kappa-B kinase subunit alpha (Homo sapiens) (UniProt O15111); details: at 0.1 µM
T2 sequence (whole entry): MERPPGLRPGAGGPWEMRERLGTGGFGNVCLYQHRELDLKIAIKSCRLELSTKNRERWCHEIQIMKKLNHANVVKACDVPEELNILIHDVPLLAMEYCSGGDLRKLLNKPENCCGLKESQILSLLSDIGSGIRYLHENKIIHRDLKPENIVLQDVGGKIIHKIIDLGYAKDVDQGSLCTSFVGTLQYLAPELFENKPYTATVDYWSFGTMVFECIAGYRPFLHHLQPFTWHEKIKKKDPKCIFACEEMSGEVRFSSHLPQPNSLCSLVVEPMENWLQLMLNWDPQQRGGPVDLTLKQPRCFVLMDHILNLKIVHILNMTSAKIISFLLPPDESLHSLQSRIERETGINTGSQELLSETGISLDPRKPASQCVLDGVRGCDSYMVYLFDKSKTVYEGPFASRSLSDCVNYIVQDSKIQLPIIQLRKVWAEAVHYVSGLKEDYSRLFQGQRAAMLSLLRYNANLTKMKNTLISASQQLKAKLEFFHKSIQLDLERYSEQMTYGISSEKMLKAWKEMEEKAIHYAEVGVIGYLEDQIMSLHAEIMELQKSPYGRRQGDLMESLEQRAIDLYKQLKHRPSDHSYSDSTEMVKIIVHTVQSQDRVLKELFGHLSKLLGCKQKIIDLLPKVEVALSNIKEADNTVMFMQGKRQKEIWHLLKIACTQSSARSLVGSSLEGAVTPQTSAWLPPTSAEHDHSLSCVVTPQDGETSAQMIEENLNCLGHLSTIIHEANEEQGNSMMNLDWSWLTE

[7] = biological target: T2, Inhibitor of nuclear factor kappa-B kinase subunit alpha (Homo sapiens); details: at 1 µM
[8] = biological target: T3, Inhibitor of nuclear factor kappa-B kinase subunit beta (Homo sapiens) (UniProt O14920); details: at 0.1 µM
T3 sequence (whole entry): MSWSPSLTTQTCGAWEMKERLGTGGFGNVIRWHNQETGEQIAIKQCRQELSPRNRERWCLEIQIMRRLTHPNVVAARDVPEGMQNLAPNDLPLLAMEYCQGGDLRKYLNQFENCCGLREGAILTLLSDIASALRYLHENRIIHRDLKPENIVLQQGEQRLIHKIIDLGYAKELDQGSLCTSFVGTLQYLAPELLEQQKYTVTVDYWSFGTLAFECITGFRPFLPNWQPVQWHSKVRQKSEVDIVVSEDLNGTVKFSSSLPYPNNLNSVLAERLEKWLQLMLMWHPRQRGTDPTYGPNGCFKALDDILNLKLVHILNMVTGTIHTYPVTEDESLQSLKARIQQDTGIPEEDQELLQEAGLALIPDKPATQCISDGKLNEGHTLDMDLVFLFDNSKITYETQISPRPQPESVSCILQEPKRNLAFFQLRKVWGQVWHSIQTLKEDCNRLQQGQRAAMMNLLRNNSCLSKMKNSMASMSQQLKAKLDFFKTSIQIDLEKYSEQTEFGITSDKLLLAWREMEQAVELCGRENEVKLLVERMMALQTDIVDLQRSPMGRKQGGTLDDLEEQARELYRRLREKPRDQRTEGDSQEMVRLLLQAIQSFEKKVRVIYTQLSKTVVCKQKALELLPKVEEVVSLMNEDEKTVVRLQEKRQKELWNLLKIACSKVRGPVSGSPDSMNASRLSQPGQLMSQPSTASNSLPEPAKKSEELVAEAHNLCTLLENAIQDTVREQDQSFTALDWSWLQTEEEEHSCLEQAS

[9] = biological target: T3, Inhibitor of nuclear factor kappa-B kinase subunit beta (Homo sapiens); details: at 1 µM
[10] = biological target: T4, Inhibitor of nuclear factor kappa-B kinase subunit epsilon (Homo sapiens) (UniProt Q14164); details: at 0.1 µM
T4 sequence (whole entry): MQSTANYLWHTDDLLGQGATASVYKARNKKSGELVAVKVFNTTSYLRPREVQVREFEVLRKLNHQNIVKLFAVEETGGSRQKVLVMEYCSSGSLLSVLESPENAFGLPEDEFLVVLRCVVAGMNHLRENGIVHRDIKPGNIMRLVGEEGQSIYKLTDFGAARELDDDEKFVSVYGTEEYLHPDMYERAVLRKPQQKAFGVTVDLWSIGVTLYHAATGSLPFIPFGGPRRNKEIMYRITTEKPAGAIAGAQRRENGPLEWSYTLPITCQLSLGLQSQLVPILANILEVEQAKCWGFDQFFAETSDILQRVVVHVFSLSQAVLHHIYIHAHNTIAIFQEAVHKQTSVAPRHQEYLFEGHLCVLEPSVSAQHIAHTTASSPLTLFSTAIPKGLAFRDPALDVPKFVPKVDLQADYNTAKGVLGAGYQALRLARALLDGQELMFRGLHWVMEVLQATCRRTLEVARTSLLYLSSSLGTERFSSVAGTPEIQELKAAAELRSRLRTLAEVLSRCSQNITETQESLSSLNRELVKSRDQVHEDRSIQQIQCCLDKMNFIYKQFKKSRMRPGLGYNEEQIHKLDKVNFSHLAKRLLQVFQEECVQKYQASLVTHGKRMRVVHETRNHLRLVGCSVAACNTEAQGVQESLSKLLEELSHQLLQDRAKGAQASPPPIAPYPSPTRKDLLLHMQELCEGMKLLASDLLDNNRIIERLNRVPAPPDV

[11] = biological target: T4, Inhibitor of nuclear factor kappa-B kinase subunit epsilon (Homo sapiens); details: at 1 µM
[12] = biological target: T5, Serine/threonine-protein kinase Nek1 (Homo sapiens) (UniProt Q96PY6); details: at 0.1 µM
T5 sequence (whole entry): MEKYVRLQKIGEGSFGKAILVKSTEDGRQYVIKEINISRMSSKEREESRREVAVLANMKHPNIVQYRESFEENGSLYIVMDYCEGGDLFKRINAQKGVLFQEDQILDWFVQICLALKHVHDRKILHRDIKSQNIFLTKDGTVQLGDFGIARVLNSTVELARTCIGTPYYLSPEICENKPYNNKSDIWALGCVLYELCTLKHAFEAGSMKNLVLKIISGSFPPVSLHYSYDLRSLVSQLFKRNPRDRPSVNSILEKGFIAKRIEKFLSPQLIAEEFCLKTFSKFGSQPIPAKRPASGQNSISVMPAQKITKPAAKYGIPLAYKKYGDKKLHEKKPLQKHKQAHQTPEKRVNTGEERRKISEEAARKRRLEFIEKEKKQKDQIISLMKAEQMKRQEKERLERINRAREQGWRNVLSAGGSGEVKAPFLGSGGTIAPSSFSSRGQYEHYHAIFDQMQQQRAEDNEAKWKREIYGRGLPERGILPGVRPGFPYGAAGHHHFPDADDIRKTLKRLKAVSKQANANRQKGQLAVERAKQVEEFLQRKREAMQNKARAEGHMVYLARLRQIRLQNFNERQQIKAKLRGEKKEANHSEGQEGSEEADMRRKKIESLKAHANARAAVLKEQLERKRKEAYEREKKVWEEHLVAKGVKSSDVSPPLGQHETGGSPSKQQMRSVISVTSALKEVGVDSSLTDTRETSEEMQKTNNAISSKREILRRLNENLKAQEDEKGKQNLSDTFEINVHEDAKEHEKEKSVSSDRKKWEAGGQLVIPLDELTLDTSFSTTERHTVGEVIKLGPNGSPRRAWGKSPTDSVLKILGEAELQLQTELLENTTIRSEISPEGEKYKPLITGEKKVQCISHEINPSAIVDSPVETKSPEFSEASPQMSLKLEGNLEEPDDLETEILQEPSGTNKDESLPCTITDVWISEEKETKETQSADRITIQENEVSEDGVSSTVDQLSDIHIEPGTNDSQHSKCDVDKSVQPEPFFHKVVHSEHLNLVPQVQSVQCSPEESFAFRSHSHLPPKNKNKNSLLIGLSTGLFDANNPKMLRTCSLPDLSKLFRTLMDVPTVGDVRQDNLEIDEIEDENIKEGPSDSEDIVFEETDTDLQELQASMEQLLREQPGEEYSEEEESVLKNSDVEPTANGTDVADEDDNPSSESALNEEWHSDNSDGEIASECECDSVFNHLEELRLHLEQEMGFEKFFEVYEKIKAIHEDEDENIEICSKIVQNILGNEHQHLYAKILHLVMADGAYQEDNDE

[13] = biological target: T5, Serine/threonine-protein kinase Nek1 (Homo sapiens); details: at 1 µM
[14] = biological target: T6, Serine/threonine-protein kinase Nek2 (Homo sapiens) (UniProt P51955); details: at 0.1 µM
T6 sequence (whole entry): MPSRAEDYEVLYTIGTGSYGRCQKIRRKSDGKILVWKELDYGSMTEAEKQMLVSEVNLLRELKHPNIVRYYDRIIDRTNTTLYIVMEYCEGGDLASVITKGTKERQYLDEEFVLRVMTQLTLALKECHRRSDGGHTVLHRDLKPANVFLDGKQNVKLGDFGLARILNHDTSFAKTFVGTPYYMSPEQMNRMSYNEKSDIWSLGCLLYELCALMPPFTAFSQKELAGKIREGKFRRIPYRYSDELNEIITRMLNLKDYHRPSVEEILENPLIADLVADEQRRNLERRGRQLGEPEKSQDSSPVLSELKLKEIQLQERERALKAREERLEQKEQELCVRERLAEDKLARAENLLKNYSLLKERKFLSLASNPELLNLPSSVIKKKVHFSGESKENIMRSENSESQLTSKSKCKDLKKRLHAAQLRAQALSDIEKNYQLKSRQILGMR

[15] = biological target: T6, Serine/threonine-protein kinase Nek2 (Homo sapiens); details: at 1 µM
[16] = biological target: Serine/threonine-protein kinase Nek6 (Homo sapiens) (UniProt Q9HC98); details: at 0.1 µM
Sequence of Serine/threonine-protein kinase Nek6 (Homo sapiens) (Q9HC98 whole entry): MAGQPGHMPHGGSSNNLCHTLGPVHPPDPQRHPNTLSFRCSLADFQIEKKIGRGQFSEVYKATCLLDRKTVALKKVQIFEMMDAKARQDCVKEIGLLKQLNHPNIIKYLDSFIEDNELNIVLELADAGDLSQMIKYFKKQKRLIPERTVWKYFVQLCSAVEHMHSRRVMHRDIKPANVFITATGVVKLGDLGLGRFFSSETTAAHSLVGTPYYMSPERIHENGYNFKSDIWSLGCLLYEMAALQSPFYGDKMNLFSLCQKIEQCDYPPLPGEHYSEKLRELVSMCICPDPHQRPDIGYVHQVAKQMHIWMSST

[17] = biological target: Serine/threonine-protein kinase Nek6 (Homo sapiens) (UniProt Q9HC98); details: at 1 µM
[18] = biological target: Serine/threonine-protein kinase Nek7 (Homo sapiens) (UniProt Q8TDX7); details: at 0.1 µM
Sequence of Serine/threonine-protein kinase Nek7 (Homo sapiens) (Q8TDX7 whole entry, looked up): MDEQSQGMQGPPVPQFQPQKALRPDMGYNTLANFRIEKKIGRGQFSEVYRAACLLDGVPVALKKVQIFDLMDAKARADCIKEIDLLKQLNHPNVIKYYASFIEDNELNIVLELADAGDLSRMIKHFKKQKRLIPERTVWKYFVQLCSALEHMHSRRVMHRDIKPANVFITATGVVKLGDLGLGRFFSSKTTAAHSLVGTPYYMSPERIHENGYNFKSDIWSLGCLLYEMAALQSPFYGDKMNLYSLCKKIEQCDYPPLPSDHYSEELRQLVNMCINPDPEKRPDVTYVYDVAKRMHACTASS

[19] = biological target: Serine/threonine-protein kinase Nek7 (Homo sapiens) (UniProt Q8TDX7); details: at 1 µM
[20] = biological target: T7, Serine/threonine-protein kinase Nek9 (Homo sapiens) (UniProt Q8TD19); details: at 0.1 µM;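 further: reported value is the mean percent inhibition of NEK9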
T7 sequence (whole entry): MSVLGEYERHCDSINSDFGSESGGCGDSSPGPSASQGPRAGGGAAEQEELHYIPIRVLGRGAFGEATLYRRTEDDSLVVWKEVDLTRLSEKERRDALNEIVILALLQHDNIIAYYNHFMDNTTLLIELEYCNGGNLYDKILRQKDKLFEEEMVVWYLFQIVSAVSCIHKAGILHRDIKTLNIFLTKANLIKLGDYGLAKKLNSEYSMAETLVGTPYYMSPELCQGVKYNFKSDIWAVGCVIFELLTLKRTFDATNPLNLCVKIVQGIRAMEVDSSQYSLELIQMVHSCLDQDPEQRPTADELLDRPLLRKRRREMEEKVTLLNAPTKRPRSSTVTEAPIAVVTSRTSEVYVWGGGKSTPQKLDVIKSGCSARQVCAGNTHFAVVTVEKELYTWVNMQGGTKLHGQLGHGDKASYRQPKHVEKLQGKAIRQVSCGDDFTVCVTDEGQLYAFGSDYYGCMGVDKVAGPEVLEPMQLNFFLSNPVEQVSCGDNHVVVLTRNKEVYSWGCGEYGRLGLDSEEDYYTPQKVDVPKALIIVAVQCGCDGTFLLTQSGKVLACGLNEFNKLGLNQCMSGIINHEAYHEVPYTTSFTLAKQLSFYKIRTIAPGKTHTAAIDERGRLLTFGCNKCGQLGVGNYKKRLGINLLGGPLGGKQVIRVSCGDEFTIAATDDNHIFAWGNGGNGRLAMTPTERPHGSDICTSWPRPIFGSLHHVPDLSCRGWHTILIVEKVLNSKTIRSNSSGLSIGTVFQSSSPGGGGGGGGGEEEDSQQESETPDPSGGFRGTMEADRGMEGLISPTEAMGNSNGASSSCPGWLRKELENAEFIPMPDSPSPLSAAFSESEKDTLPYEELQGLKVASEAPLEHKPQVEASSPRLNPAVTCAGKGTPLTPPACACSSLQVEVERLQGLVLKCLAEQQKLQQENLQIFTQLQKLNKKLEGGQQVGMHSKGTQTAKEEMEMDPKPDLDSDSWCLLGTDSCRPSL

Sequence of Sphingosine kinase 1 (Homo sapiens) (Q9NYA1 whole entry): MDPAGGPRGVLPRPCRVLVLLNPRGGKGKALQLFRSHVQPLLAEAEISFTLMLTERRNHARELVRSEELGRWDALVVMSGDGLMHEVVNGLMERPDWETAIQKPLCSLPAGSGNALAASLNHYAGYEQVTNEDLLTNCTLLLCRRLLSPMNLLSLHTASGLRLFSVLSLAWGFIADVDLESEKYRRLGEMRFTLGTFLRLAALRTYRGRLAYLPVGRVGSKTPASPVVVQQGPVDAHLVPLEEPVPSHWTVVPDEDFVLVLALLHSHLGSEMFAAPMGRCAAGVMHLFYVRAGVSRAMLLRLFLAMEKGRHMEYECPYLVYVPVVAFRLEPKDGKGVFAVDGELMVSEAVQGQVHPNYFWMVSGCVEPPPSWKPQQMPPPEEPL

Fc1cccc(COc2ccc(Nc3ncnc4sc(-c5cccs5)cc34)cc2Cl)c1
inhibition [1]: 1.25%
inhibition [2]: -2.31%
inhibition [3]: 1.14%
inhibition [4]: -0.4%
inhibition [5]: 1.52%
inhibition [6]: 3.55%
inhibition [7]: 1.01%
inhibition [8]: 1.1%
inhibition [9]: 0.28%
inhibition [10]: -0.11%
inhibition [11]: 3.74%
inhibition [12]: 2.04%
inhibition [13]: 2.57%
inhibition [14]: 2.88%
inhibition [15]: 1.85%
inhibition [16]: -0.49%
inhibition [17]: 1.79%
inhibition [18]: -0.09%
inhibition [19]: 5.03%
inhibition [20]: 1.95%
